Test results: PubChem BioAssay AID686978 (National Center for Advancing Translational Sciences (NCATS), 2013)
Among all 420,000 compounds or so, about 64,000 (15%) were called active. Another 27% or so got no clear call; they are omitted. Calls follow the shape of the dose curve; as a rule, active = well fitted inhibition curve with a large enough effect; inconclusive = small, poorly fitted or top-dose-only effect; inactive = flat fitted curve, though single readings scatter. Not all results are given here. Where a call stands in place of a potency, no number is given.

experiment: qHTS for Inhibitors of human tyrosyl-DNA phosphodiesterase 1 (TDP1): qHTS in cells in absence of CPT; details: DT40 Tdp1-/- hTDP1 cells, no CPT, ATP luminescence, 48 h; activity change, negative = growth inhibition: at 46.2 µM (top of the series); also: nearly all actives have a fitted effect of over 55% in size
Outline: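 Compound effects on proliferation are scored in DT40 Tdp1-/-;hTDP1 cells in the absence of CPT. ATP levels (CellTiter-Glo luminescence) are recorded after a ≥48 hr, 37 °C incubation.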
Potency is read from the fitted curve at half-maximal effect.

Row | SMILES | Potency
1 | O=C(COc1cccc2c1CCNC2=O)NC1CCCCC1 | inactive
2 | O=C(NCc1cccnc1)c1ccccc1NC(=O)c1c(F)cccc1F | inactive
3 | CC(C)C(NC(=O)c1c(F)cccc1F)C(=O)NCc1ccncc1 (stereo not given) | inactive
4 | COc1ccc(-n2c(Cc3cccn3C)nnc2SCC(=O)Nc2cc(C)cc(C)c2)cc1 | inactive
5 | CCOC(=O)COn1c(=O)c(-c2ccc(OCC)cc2)[n+]([O-])c2ccccc21 | inactive
6 | COc1cc(OC)cc(/C(N)=N/O)c1 | inactive
7 | CCc1ccc(C(CNc2nc(C(F)(F)F)nc3ccccc23)N(C)C)cc1 (stereo not given) | 18.4 µM (active)
8 | COc1ccc(N(CC(=O)NC2CCCC2)C(=O)CS(=O)CC(=O)Nc2ccc3c(c2)OCO3)cc1 (stereo not given) | inactive
9 | CC(C)c1cc(NCc2ccccn2)n2c(nc3ccccc32)c1C#N | 11.6 µM (active)
10 | CC1(C)Cc2c(cnn2-c2cccc(F)c2)C(NC(=O)c2cc[n+]([O-])cc2)C1 (stereo not given) | inactive
11 | NNc1nnc(NN)c2ccccc12 | inactive
12 | C=CCOC(=O)C1=C[C@@H](c2ccc3c(c2)OCO3)C[C@@H](OCCCCO)O1 | inactive
13 | CC(C)C(=O)Nc1c(O)c2ccccc2[nH]c1=O | inactive
14 | O=C(Nc1cc(C(F)(F)F)ccc1Cl)c1ccc2c(c1)CCN2S(=O)(=O)c1ccccc1 | 11.6 µM (active)
15 | Cn1nnnc1SCC(=O)Nc1sccc1C(N)=O | inactive
16 | CS(=O)(=O)c1ccc2nc(NC(=O)C3C4C=CC(C4)C3C(=O)O)sc2c1 (stereo not given) | inactive
17 | CC(=O)Nc1ccc(NC(=O)CSc2nnnn2-c2ccccc2F)cc1 | inactive
18 | CNC1(c2nnnn2-c2c(C)cccc2C)CCOC(C)(C)C1 (stereo not given) | inactive
19 | COc1ccc(N/N=C2/CCCCC2=O)cc1 | inactive
20 | O=C(O)c1ccc(N=NN2CCOCC2)cc1 | inactive
21 | CC(C#N)OC(=O)c1cccnc1SCC(=O)Nc1ccc2c(c1)OCO2 (stereo not given) | inactive
22 | C#CCSc1nnc(-c2sc3ccccc3c2Cl)o1 | inactive
23 | COc1ccc(-c2[nH][nH]c(=O)c2NC(=O)c2ccc([N+](=O)[O-])cc2)cc1 | inactive
24 | Cc1nn2c(=O)cc(COC(=O)c3ccc(NC(=O)C(C)(C)C)cc3)nc2s1 | 18.4 µM (active)

Row | SMILES | Potency
25 | COc1ccc2c(c1)C(C)=CC(C)(C)N2C(=O)CNCc1ccc2c(c1)OCO2 | 20.6 µM (active)
26 | CCC(c1nnnn1C1CCCC1)N1CCN(C(=O)c2ccco2)CC1 (stereo not given) | inactive
27 | Cc1nnc(SCC(=O)N(C(C)C)C(C)C)nc1C | inactive
28 | COc1ccc(-c2c(C)nn3c(N4CCC(C(=O)N5CCCCC5)CC4)cc(C)nc23)cc1OC | inactive
29 | C/C=C1\C2C=C(C)CC1(N)c1ccc(=O)[nH]c1C2 (stereo not given) | inactive
30 | COC(=O)c1cc(C(=O)OCC(=O)Nc2cc(C)on2)cc([N+](=O)[O-])c1 | inactive
31 | CC(C)(C)OC(=O)N(Cc1ccccc1)Cc1ccc(OCc2cccc(NC(=O)c3ccccc3)c2)cc1 | 18.4 µM (active)
32 | COC(=O)c1sccc1NC(=O)c1ccc(Cl)cc1 | inactive
33 | CC(C)CN(CC(C)C)CC(O)CN(c1ccccc1)S(=O)(=O)c1ccccc1[N+](=O)[O-] (stereo not given) | 23.1 µM (active)
34 | CCOC(=O)c1cnc(SCC(=O)NCc2ccco2)nc1N | inactive
35 | COc1ccnc2c1c(=O)n(Cc1cccc(F)c1)c(=O)n2C | inactive
36 | O=C(COc1ccccc1)NCCc1nc2ccccc2[nH]1 | inactive
37 | CN1CCN(c2ccncc2S(=O)(=O)N2CCCC2)CC1 | inactive
38 | CC(C)CC[n+]1ccn(C2=C([O-])c3ccccc3C(=O)/C2=N\S(=O)(=O)c2ccccc2)c1 | 10.3 µM (active)
39 | COc1ccc(/C=N/OCc2ccccc2C#N)c(OC)c1 | inactive
40 | CCN1C(=NCC(C)C)N[C@@H](CCc2ccccc2)[C@H](C(=O)NCC(C)C)[C@H]1C | 13 µM (active)
41 | O=C(Nc1ccc2c(c1)OCCO2)c1cnccn1 | inactive
42 | CCn1nnnc1SCC(=O)Nc1ccc(N(C)C)cc1 | inactive
43 | CCOC(=O)NN1C(=O)c2ccccc2NC1c1ccccc1O (stereo not given) | 23.1 µM (active)
44 | Cc1ccc(NS(=O)(=O)c2c(C)[nH]c(C)c2C(=O)N2CCCCC2)c(C)c1 | inactive
45 | OC(CNCC1CCCO1)Cn1c2ccc(Br)cc2c2cc(Br)ccc21 (stereo not given) | 18.4 µM (active)
46 | CCOCCCNC(=O)C1(O)c2cc(Br)ccc2NC(=O)N1c1ccc(C)c(C)c1 (stereo not given) | inactive
47 | O=[N+]([O-])c1ccc2nc(-c3ccccn3)[nH]c2c1 | 1.16 µM (active)
48 | Fc1ccc(COc2ccc(-c3nnco3)cc2)cc1 | inactive

Row | SMILES | Potency
49 | O=C(Nc1ccccc1)N1CCN(Cc2ccccc2)CC1 | inactive
50 | CCn1c(SCC(=O)Nc2ccc3c(c2)OCCO3)nnc1C(C)C | inactive
51 | COC(=O)C1(O)CC(C(C)C)=NN1C(=O)c1ccc(Cl)cc1 (stereo not given) | inactive
52 | CC1CN(c2nc(Nc3ccccc3)nc(N)c2[N+](=O)[O-])CC(C)O1 (stereo not given) | 14.6 µM (active)
53 | Cc1ccc(NC(=S)N(Cc2ccco2)C(C)c2cccs2)cc1 (stereo not given) | inactive
54 | O=C(O)CC(SCC(=O)Nc1ccc(Br)cc1)C(=O)O (stereo not given) | inactive
55 | O=C(Cc1c[nH]c2ccccc12)N/N=C/c1cccc(F)c1 | 3.66 µM (active)
56 | CSCCC(NS(=O)(=O)c1ccc(C)cc1)C(=O)N1CCCC1 (stereo not given) | inactive
57 | O=C(O)Cc1csc(NC(=O)CSc2nnnn2-c2ccc(O)cc2)n1 | inactive
58 | O=C(COC(=O)c1ccc(NS(=O)(=O)c2cccs2)cc1O)Nc1ccc(F)cc1 | inactive
59 | CCOc1ccc(-c2nc(N)ncc2-c2ccccc2OC)c(O)c1 | inactive
60 | CCCC1C(=O)N2C(N(C)C)=Nc3ccc(C)cc3N2C1=O (stereo not given) | inactive
61 | O=c1[nH]c(CN2CCOCC2)nc2scc(-c3ccccc3)c12 | inactive
62 | Cc1cccc(NC(=O)NC2(C)CCS(=O)(=O)C2)c1 (stereo not given) | inactive
63 | CCCN1C(=O)C(NS(=O)(=O)c2ccc(N)cc2)(C(F)(F)F)C(C(=O)OC)=C1C (stereo not given) | inactive
64 | CCn1nc(C(=O)NNS(=O)(=O)c2cc(/C=C/C(=O)O)cc(OC)c2OC)c2ccccc2c1=O | inactive
65 | Cc1ccc(NC(=O)CCNC(=O)c2ccc([N+](=O)[O-])cc2)cc1S(=O)(=O)N1CCOCC1 | inactive
66 | CCCN(CCC)C(=O)C1c2ccccc2Oc2ccccc21 | 25.9 µM (active)
67 | O=C(NC1(C(F)(F)F)NC(=O)N(C2CCCCC2)C1=O)c1ccco1 (stereo not given) | inactive
68 | CCOC(=O)C1=C(C)Nc2nc3ccccc3n2C1c1cccs1 (stereo not given) | inactive
69 | CCOC(=O)C1=CC[C@@H](c2ccncc2)N(S(=O)(=O)c2ccc(C)cc2)C1 | 23.1 µM (active)
70 | COc1ccccc1N1CCN(C(=O)CSc2ncnc3c2cnn3-c2ccc(C)c(C)c2)CC1 | 23.1 µM (active)
